Screening data from PubChem BioAssay.
Most compounds without a hit are left out; they make up all but 21% or so of the library.
Pf growth 48h – inhibits P. falciparum growth in the first generation, 48 h; P. falciparum luciferase growth in erythrocytes, 48 h; Potency, µM (highest dose often 28.7 µM), most hits filed as inhibitors; 310,000 tested, 5.9% active; AID 504832
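Growth was read as firefly luciferase luminescence after a 48 h, 37 C, 5% CO2 exposure of compounds to reporter-bearing P. falciparum cultures (0.1% parasitemia, 2% hematocrit final) in Albumax-supplemented RPMI 1640.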
Cycloheximide cs – affects cycloheximide protein synthesis inhibition readout, counter-screen. AID 2314. max response, %. cell reporter, cycloheximide protein synthesis inhibition counterscreen. 300,000 tested, 12% active; in the data active = max response mostly above about 13%, no sharp cut-off; inactive = mostly below about 14%; also: read at 38.3 µM for the half of the compounds with a filed dose
Pf growth 96h – P. falciparum growth inhibition at 96 hour, primary screen for plastid delayed-death inhibitors; P. falciparum luciferase reporter growth, 96 h; Potency, µM (series often up to 28.7 µM), hits mostly inhibitors; 320,000 tested, 6.9% active
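Cell-based qHTS: luciferase-tagged P. falciparum in erythrocytes (2% hematocrit, 0.05% parasitemia final) incubated with compounds for 96 hours, 37 C, 5% CO2; luciferase detection reagent then added and luminescence measured.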
NS1 function inh – blocks influenza NS1 protein function; 270,000 tested, 0.4% active; Potency, µM (doses to about 46.1 µM); calls by dose curve; also: actives are rising curves; nearly all actives have a fitted effect of over 50% in size
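A cell-based growth assay was used: compounds that relieve NS1-induced slow growth of budding yeast raise OD600. Assay medium was yeast nitrogen base with ammonium sulphate and -URA supplement, pH 6.0, with 2% galactose.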
Shiga toxin inh – Shiga toxin inhibition | 290,000 tested, 9.2% active | Vero cells, Shiga toxin protein synthesis inhibition reporter | inhibition, % at 38.7 µM; in the data active = inhibition mostly above about 28%, no sharp cut-off; inactive = mostly below about 43%
Numbers stand for hits; . = inactive; ? = inconclusive; / = not tested or not shown; [ ] = another dose, or the depositor's remark. Unless noted, calls follow the shape of the dose curve; as a rule, active = well fitted inhibition curve with a large enough effect; inconclusive = small, poorly fitted or top-dose-only effect, or another doubt; inactive = no such curve, though single readings can be large or run the other way.

SMILES | Pf growth 48h | Cycloheximide cs | Pf growth 96h | NS1 function inh | Shiga toxin inh
O=C(NCc1ccccn1)c1ccccc1OCc1ccc(Cl)cc1Cl | ? | / | 15µM | / | /
CC(C)CNC(=O)COc1ccccc1[N+](=O)[O-] | . | . | . | . | .
Cc1cccc(NC(=O)C2COc3ccccc3O2)c1 (stereo unspecified) | . | 43 | . | . | 72
N#Cc1cc2ccccc2nc1SCC(=O)Nc1ccc(S(=O)(=O)N2CCCC2)cc1 | 9.3µM | . | ? | ? | .
O=c1oc2c(CN3CCOCC3)c(O)c(Cl)cc2c2c1CCC2 | 1µM | . | . | . | .
COc1ccc(NC(=O)n2ncc3c(C)cccc32)cc1 | . | 58.7 | . | . | 127.9
Cc1ccccc1-c1nnc(SCc2ccc(F)cc2)o1 | . | 30 | . | . | 45
CCN(CC)CCCNc1nc(SC)nc2sc3c(c12)CCN(C)C3 | ? | . | ? | . | .
CC(C)(C)CN1CCNC[C@H]1Cc1cccc2ccccc12 | ? | / | 9.3µM | / | /
O=C(NCCc1ccccc1)c1ccccc1NC(=O)C1CC=CCC1C(=O)O (stereo unspecified) | . | 61 | . | . | 70
Cc1cccc(N2C(N)=NC(N)=NC23CCCCC3)c1 | 2.1µM | . | ? | . | .
N#Cc1cccc(NCC(=O)Nc2cccc(S(=O)(=O)N3CCCCC3)c2)c1 | 13µM | / | ? | / | /
CCC(C)(C)C1CCC(NC(=O)N2CCN(c3ccccc3O)CC2)CC1 (stereo unspecified) | ? | . | . | . | .
Cc1ccc(C(=O)CN(CCC(=O)O)S(=O)(=O)c2ccc([N+](=O)[O-])cc2)cc1 | . | / | . | / | /
Cc1nn2c(Nc3ccccc3)c3c(nc2c1-c1ccccc1)CCC3 | . | . | 5.86µM | . | .
O=C(Nc1cc(S(=O)(=O)Nc2ccc(Cl)cc2)ccc1N1CCCCC1)c1ccc(F)cc1 | ? | . | ? | . | .
Cc1ccc(-n2nnnc2SCC(=O)N(CC(C)C)c2c(N)n(CC(C)C)c(=O)[nH]c2=O)cc1 | ? | . | ? | / | .
C=CCn1c(SC(C)C(=O)NCCC2=CCCCC2)nc2ccccc2c1=O (stereo unspecified) | / | . | 13µM | . | .
Cc1nc(SCC(=O)NCc2ccco2)c2c(=O)n(C)c(=O)n(CC(C)C)c2n1 | ? | . | ? | . | .
Cc1cc(=O)[nH]c(NN)n1 | ? | . | 9.3µM | . | .
O=C(COc1ccccc1Cl)NCc1ccncc1 | . | 32.0 | . | . | .
Clc1ccc(-c2nnc(-c3ccccc3)c(-c3ccccc3)n2)cc1 | ? | . | ? | . | .
CCCCCCC(C)NC(=S)Nc1cc(S(=O)(=O)N(C)C)ccc1C (stereo unspecified) | ? | . | . | . | .
Cc1ccc(NC(=O)Nc2cccnc2)cc1NC(=O)Nc1cccnc1 | 9.28µM | 24.1 | ? | . | .
Cc1cc(SCc2ccccc2Cl)nc(=O)[nH]1 | . | . | . | . | .
SMILES | Pf growth 48h | Cycloheximide cs | Pf growth 96h | NS1 function inh | Shiga toxin inh
Fc1cccc(NC(=S)NCc2cccnc2)c1 | . | . | 7.38µM | . | .
CN(C)c1ccc(/C=C/C=C/c2sc3ccccc3[n+]2C)cc1 | . | . | . | . | .
NS(=O)(=O)c1ccc(NC(=O)CN2C(=O)C3C4C=CC(C4)C3C2=O)cc1 (stereo unspecified) | . | . | . | . | .
OC1(c2cccs2)CN(c2ccc(Cl)cc2)C2=[N+]1CCCC2 (stereo unspecified) | ? | . | ? | / | .
COc1ccc2c(c1OC)C(=O)OC2Nc1ccccn1 (stereo unspecified) | . | . | / | . | .
CCn1c(/N=C/c2ccc(OC)cc2O)nc2ccccc21 | . | . | ? | . | .
OC(CN1CCOCC1)(c1ccccc1)c1ccccn1 (stereo unspecified) | . | . | . | . | .
COc1cccc(CN2CCN(C(=S)NCc3ccc(Cl)cc3)CC2)c1 | . | . | . | . | .
CN(C)S(=O)(=O)c1cc(NC(=O)c2cc(=O)c3ccccc3o2)ccc1Cl | 10.4µM | 30.9 | ? | . | 34.5
COC(=O)c1ccccc1NC(=O)CSc1nnc(-c2ccc(C)cc2)o1 | . | 33 | ? | . | 55
COC(=O)CCCC1=CC2=CC(=O)C(C)(OC(=O)c3cccs3)C(=O)C2=CN1CCc1ccccn1 (stereo unspecified) | ? | . | ? | . | .
O=S(=O)(/C=C/c1ccccc1)Nc1ccc2c(c1)OCO2 | . | . | .[5.75 µM] | . | .
CCCCN1C2=NCCCN2c2cc(C)c(C)cc21 | 13.1µM | . | 13.1µM | . | .
Cc1cc(C(=O)Nc2nc3c(s2)CCCC3)no1 | . | 17 | . | . | .
CCOC(=O)c1ccc(N=NN(C)C)cc1 | . | 31 | . | . | 91
Cc1cccc(NC(=O)NC2CCCc3ccccc32)c1 (stereo unspecified) | . | . | . | . | .
CCOC(=O)C1=C(C)NC2=C(C(=O)CCC2)C1c1cc(OC)ccc1OC (stereo unspecified) | . | . | / | . | .
O=C(Oc1ccc2ccccc2c1)c1ccccc1 | / | 22.5 | . | . | .
COc1ccc(S(=O)(=O)N2CCCC(C(=O)NCc3ccncc3)C2)cc1 (stereo unspecified) | . | . | ? | . | .
CN(CC(=O)NC(=O)NC1CCCCC1)Cc1ccccc1 | . | / | . | / | /
O=C(CSc1nnc(COc2ccc(Cl)cc2Cl)o1)Nc1ccccn1 | . | 28 | . | . | 60
O=S(=O)(Nc1ccc(O)c(CN2CCCCC2)c1)c1ccccc1 | ? | . | 0.59µM | . | .
NS(=O)(=O)c1ccc(NC(=S)NC2CCCC2)cc1 | . | . | . | . | .
O=C(Nc1ccc(OCC(=O)N2CCOCC2)cc1)c1cccc(Cl)c1 | . | . | . | . | 26.4
Cc1ccc(C)c(S(=O)(=O)NC(C)C(=O)NCc2ccccn2)c1 (stereo unspecified) | . | . | . | . | .
SMILES | Pf growth 48h | Cycloheximide cs | Pf growth 96h | NS1 function inh | Shiga toxin inh
CCOCCOC(=O)c1ccc(NC(=O)C2COc3ccccc3O2)cc1 (stereo unspecified) | . | 22 | ? | . | .
Brc1ccccc1OCCCCn1cnc2ccccc21 | . | 26 | ? | . | 42
CC1CCCCC12NC(=O)N(CC(=O)Nc1ccccc1N1CCOCC1)C2=O (stereo unspecified) | . | . | .[5.75 µM] | / | .
COc1ccc(Cn2c(=S)[nH]c3cc(C(=O)N4CCN(c5ccccc5)CC4)ccc3c2=O)cc1 | . | . | ? | . | .
COc1cc(OC)cc(C(=O)N[C@H](C(=O)Nc2ccc(F)cc2F)C(C)C)c1 | / | . | . | . | .
COc1cc2c(cc1OC)C(c1cccc(Cl)c1Cl)CC(=O)N2 (stereo unspecified) | . | . | ? | . | .
Cc1cc(C(=O)COc2ccccc2[N+](=O)[O-])c(C)n1C1CC1 | . | 28 | . | / | 65
N#Cc1ccc(/C=C/C(=O)c2ccccc2)cc1 | . | 20.4 | . | . | 46.8
C=CCOC(=O)c1[nH]c2c(c1C)C(=O)CC(c1cc(OC)c(OC)c(OC)c1)C2 (stereo unspecified) | 9.28µM | . | 11.7µM | . | .
